BAZ2B inh: BAZ2B (human) inhibition; AlphaScreen BAZ2B-H3K14Ac peptide displacement; Potency, µM (top dose mostly 114 µM), for inactives: at the top dose activity change, negative = inhibition, hits mostly inhibitors; 4.4% of 360,000 active; AID 504333; also: % is scaled to controls: 0 for no effect and ±100 for the full control effect; nearly all actives have a fitted effect of over 60% in size
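Complex of BAZ2B and biotin-H3K14Ac (50 nM apiece) forms over 30 min at RT, then faces library compounds up to 110 uM for another 30 min; AlphaScreen beads added, 20 min dark incubation, luminescence read.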
TDP1 block: blocks human tyrosyl-DNA phosphodiesterase 1; Q9NUW8; recombinant TDP1, AlphaScreen DNA substrate cleavage; Potency, µM (series often up to 130 µM), without a hit: top-dose activity change, negative = inhibition, usual class: inhibitors; 0.28% of 350,000 active; also: % is scaled to controls: 0 for no effect and ±100 for the full control effect; nearly all actives have a fitted effect of over 40% in size
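Signal: AlphaScreen proximity between streptavidin donor and anti-FITC acceptor beads on intact substrate. Reaction: Tdp1 1 nM, substrate 15 nM final, 5 min RT after 15 min compound preincubation.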
HP1b chromo inh: blocks HP1-beta chromodomain binding to methylated histone tails; Potency, µM (highest dose often 114 µM), for the others: top-dose activity change, negative = inhibition, most hits filed as inhibitors; P83916; AID 540317; AlphaScreen HP1-beta / biotin-H3K9me3 peptide binding; 0.56% of 390,000 active; also: nearly all actives have a fitted effect of over 70% in size
Target sequence (P83916 whole entry, looked up): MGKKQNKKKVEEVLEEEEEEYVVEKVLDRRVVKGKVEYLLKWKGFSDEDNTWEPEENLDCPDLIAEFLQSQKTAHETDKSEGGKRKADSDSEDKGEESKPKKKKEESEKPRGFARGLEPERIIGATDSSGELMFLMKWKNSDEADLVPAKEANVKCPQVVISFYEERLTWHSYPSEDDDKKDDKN
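HP1-beta protein (50 nM final) preincubated 30 min at room temperature with biotinylated H3(1-18)K9me3 peptide (50 nM) in PBS pH 7.4, 0.01% Tween-20, then compound added for 30 min. AlphaScreen streptavidin donor/nickel chelate acceptor beads (10 ug/mL final), 30 min dark, luminescence read.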
Sfp PPTase inh: Sfp phosphopantetheinyl transferase inhibition. Q9F4F7. Biochemical Sfp PPTase activity, qHTS. Potency, µM, without a hit: largest response in the series, negative = inhibition, actives largely listed as inhibitors. 3.5% of 310,000 active;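 also: the enzyme is Sfp with the accession as filed and its product quenches rhodamine fluorescence; 0% = enzyme reaction without inhibitor and -100% = no enzyme wells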
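Step 1, compound plus 15 nM Sfp-PPTase, 15 min, room temperature. Step 2, add rhodamine-CoA (5 uM) and BHQ-2-YbbR (12.5 uM). Step 3, read 525/598 nm fluorescence at 0 and 30 min.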
JMJD2A Tudor: JMJD2A Tudor domain (human) inhibition; O75164; AlphaScreen JMJD2A-Tudor / H3K4me3 peptide binding; Potency, µM (titrated, usually from 114 µM), inactives show top-dose activity change, negative = inhibition, hits mostly inhibitors; 4.4% of 390,000 active; AID 504339; also: % is scaled to controls: 0 for no effect and ±100 for the full control effect; nearly all actives have a fitted effect of over 50% in size
G9a block: blocks human histone lysine methyltransferase G9a; G9a H3K9 monomethylation, AlphaScreen, 2 h; Potency, µM (top dose mostly 102 µM), for inactives: at the highest dose activity, negative = inhibition, actives largely listed as inhibitors; 8.8% of 350,000 active; AID 504332; also: % is scaled to controls: 0 for no effect and ±100 for the full control effect; nearly all actives have a fitted effect of over 75% in size
Target sequence (Q96KQ7 913-1193 limits assumed): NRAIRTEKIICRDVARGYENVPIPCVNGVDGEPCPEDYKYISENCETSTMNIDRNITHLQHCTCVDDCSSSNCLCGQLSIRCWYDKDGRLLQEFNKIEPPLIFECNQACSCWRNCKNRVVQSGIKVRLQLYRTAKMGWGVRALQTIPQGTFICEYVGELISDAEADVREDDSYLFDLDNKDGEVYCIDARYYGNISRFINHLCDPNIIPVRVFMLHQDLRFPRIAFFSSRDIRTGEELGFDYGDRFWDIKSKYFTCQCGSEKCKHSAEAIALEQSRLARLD
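Compounds were preincubated with 20 nM G9a for 15 min, after which biotinylated H3K9 peptide (500 nM) and SAM (20 uM) started a 2 h room-temperature reaction. Monomethylated product was quantified by antibody-based AlphaScreen chemiluminescence.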
An asterisk follows results filed as active; ? = inconclusive; · = no result shown; ! = not active in a repeat; [ ] = remark or other dose. The list is not random: actives were taken first. Their share in the collection is about 12%. Calls follow the shape of the dose curve; as a rule, active = well fitted curve in the direction sought with a large enough effect; inconclusive = small, poorly fitted or top-dose-only effect, or another doubt; inactive = no such curve, though single readings can be large; an effect the other way counts as inactive or inconclusive. Potency is read from the fitted curve at half-maximal effect.

SMILES	BAZ2B inh	TDP1 block	HP1b chromo inh	Sfp PPTase inh	JMJD2A Tudor	G9a block
CC(C)(C)OC(=O)N/N=C\c1cccnc1	-31%	1%	3%	12%	-15%[11.4 µM]	1.3µM*
C=C1CCN(C(Cc2ccccc2)C(=O)Nc2ccc(OC)cc2)S(=O)(=O)c2ccccc21 (centres undefined)	·	4%	4%	0%	-32%	·
COc1ccc(N2CCN(CCNS(=O)(=O)c3ccc(C)cc3)CC2)cc1	-16%	0%	-29%	18%	-32%	50µM*
CC(=O)c1ccc2cccc3c2c1N=CN3C	-22%	-3%	21%	?	-13%	45µM*
CC1CN(C(=O)CCn2c(=O)oc3ccccc32)CC(C)O1 (centres undefined)	0%	-8%	20%	29%	-3%	7%[12.7 µM]
Cc1ccc(Cc2ccc(C(=O)NNC(N)=S)o2)cc1	-3%	7%	-9%	2%	-33%	56µM*
COc1ccc(S(=O)(=O)N2CCN(C(=O)c3cc4c(s3)CCC4)CC2)cc1	·	·	?	·	7.9µM*	·
CCOc1ccc(OCC)c(NC(=O)CN2CCN(c3cccc(C)c3C)CC2)c1	?	·	?	?	1.6µM*	?
CC(C)C[C@@H](CNCC(=O)[C@H](CC(C)C)NC(=O)c1[nH]cnc1C(=O)N[C@H](CN)CC(C)C)NC(=O)c1nc[nH]c1C(=O)N[C@@H](CC(=O)O)C(=O)O	·	·	38%	·	79µM*	·
CCN(CC)c1ccc(/C=C/C(=O)c2cccnc2)cc1	?	5%	21%	11%	?	-13%
CNC(=S)c1cc(C(C)(C)C)c(O)c(C(C)(C)C)c1	-18%	3%	19%	4%	-7%[11.4 µM]	·
O=C(N/N=C\c1cc(Br)c(Br)o1)c1cncc(Br)c1	-1%	2%	19%	-13%	-13%	0%[59 µM]
Cc1cccc(C(=O)N/C(=C\c2ccco2)C(=O)N2CCCC2)c1	-8%[57.1 µM]	0%	-15%	?	-21%	40µM*
CCOC(=O)c1c(N2C(=O)CC(Sc3ccccc3C(=O)O)C2=O)sc(C)c1C (centres undefined)	50µM*	-8%	-4%	7.9µM*	-24%	·
COc1ccc(-c2cc(=Nc3ccc(C(=O)O)cc3)c3cc(C)ccc3o2)cc1	·	1%	-4%	17%	?	?
O=[N+]([O-])c1cc(Cl)ccc1N1CCN(c2ccccc2O)CC1	14µM*	11%	?	2%	40µM*	?
CCOc1ccc(CN(C)C(=O)[C@H](Cc2ccccc2)NC(=O)OCc2ccccc2)cc1OC	-9%	6%	9%	2%	-18%	0%
COc1ccc(C(=O)COC(=O)/C=C/c2ccccc2)c(OC)c1	50µM*	-19%	17%	·	-6%	15%[12.7 µM]
Cc1nn(CC(=O)OCC(=O)c2ccc(OC(F)F)cc2)c(C)c1[N+](=O)[O-]	3%	0%	75%	·	-16%	8%[2.33 µM]
COc1cc(CCC(=O)N2CCN(c3cccc(C)c3C)CC2)cc(OC)c1OC	2%	·	-8%	6%	-7%	9%
CCOc1ccc2nc(NS(=O)(=O)c3ccc4c(c3)n(C)c(=O)n4C)sc2c1	56µM*	2%	45%	-1%	7%	?
COC(=O)C1=C(C)N(Cc2ccccc2)C(=NCCCCO)N[C@H]1c1ccccc1	?	·	12%	6%	?	79µM*!
CC(/C=N/n1c(-c2ccc(Cl)cc2)n[nH]c1=S)=C\c1ccco1	2%	5%	5%	-29%	?	10µM*
Cc1ccc(C(=O)NC(C)CCc2ccccc2)cc1[N+](=O)[O-] (centres undefined)	-11%	4%	16%	11%	-7%	-7%[59 µM]
S=C(NCc1ccc(Cl)cc1)NCc1ccco1	-34%	8%	-3%	-3%	-36%	-1%
SMILES	BAZ2B inh	TDP1 block	HP1b chromo inh	Sfp PPTase inh	JMJD2A Tudor	G9a block
COc1cccc(C2=CC(c3ccccc3O)NC(C)(C)N2)c1 (centres undefined)	·	4%	4%[57 µM]	·	-15%[57.1 µM]	·
N#Cc1nc(COc2ccc(F)cc2)oc1N1CCCCC1	?	-5%	-7%	-1%	-18%	?
O=C1C(=O)N(CCCN2CCOCC2)C(c2ccc(Cl)cc2)/C1=C(\O)c1ccc2c(c1)OCCO2 (centres undefined)	-27%	4%	11%	12%	32µM*	40µM*
CCNc1nc(NCC)nc(C(=O)OCCO)n1	25µM*	8%	42%	20%	35µM*	40µM*
Cc1ccc(S(=O)(=O)N2CCCC2C(=O)Nc2cc(C)on2)cc1 (centres undefined)	17%	4%	33%	9%	-15%	4%
O=S1(=O)CC=C(CSC(=S)NC2CCS(=O)(=O)C2)C1 (centres undefined)	-11%	0%	60%	?	-1%	45µM*
CC(C)(C)c1ccc(COc2ccsc2C(=O)O)cc1	0%	1%	30%	14%	-3%	-5%
COC(=O)c1cc(NS(=O)(=O)c2ccc(NCc3cccnc3)c(N)c2)cc(C(=O)OC)c1	-10%	5%	37%	-3%	-7%	35µM*
Cc1cccc(NC(=S)NCc2ccc3c(c2)cc(C)n3C)c1C	35µM*	8%	?	-13%	35µM*	3%[59 µM]
O=C1Cc2ccccc2C(=O)N1c1cccc(Cl)c1	-28%	·	27%	6%	-25%	40µM*
Cc1cc(NS(=O)(=O)c2ccc(NC(=O)COc3ccccc3Br)cc2)no1	-2%	2%	19%	·	-15%	4%[59 µM]
O=C(NCc1ccc(Cl)cc1)c1cnc2sc(N3CCCC3)nn2c1=O	-1%	2%	25%	·	79µM*	-2%[59 µM]
COc1ccccc1N1CCN(C2CCN(C(=O)COc3cccc(C)c3)CC2)CC1	79µM*	-6%	?	-25%	5.6µM*	8.9µM*
O=C1c2ccccc2C(=Nc2ccccc2)C1c1cccc(Br)c1 (centres undefined)	-31%	8%	?	11%	-24%	30%[0.501 µM]
c1ccc(CSc2nnc(-c3ccco3)o2)cc1	1%	3%	17%	13%	0%	38%
O=C1Nc2c(ccc(Cl)c2Cl)C(=O)C1(F)c1ccccc1 (centres undefined)	-26%	7%	0%	-10%	-22%	45µM*
COc1cc2c(cc1OC)C(c1c[nH]c3ccccc13)NCC2 (centres undefined)	·	7%	·	26%	·	·
O=C(CCS(=O)(=O)c1ccccc1)Nc1nnc(C(F)(F)F)s1	?	·	-12%	4%	-26%	40µM*
COCCOC(=O)c1c(NC(=O)COC(=O)c2ccc(C)o2)sc(C(N)=O)c1C	4%	-13%	25%	·	-24%	6%[12.7 µM]
CCOC(=O)C(N)CSC1CC(=O)N(c2ccc(OC)cc2)C1=O (centres undefined)	-17%	4%	27%	-3%	-18%	45µM*
CNC(=O)C1CCC(Cn2c(=O)c3sccc3n(CC(=O)Nc3ccc(C)c(C)c3)c2=O)CC1 (centres undefined)	-5%	3%	28%	·	-12%	21%[59 µM]
COc1ccc(C2NC(c3ccc(OC)cc3)C(C)C(=O)C2C)cc1 (centres undefined)	6%	·	25%	-10%	16%	29%
S=c1[nH]nc(COc2ccc(Cl)cc2)n1-c1ccc(Cl)cc1	?	·	-16%	10%	?	1%[0.501 µM]
